Source: PubChem
An excerpt weighted towards active compounds, which were near 6.7% of everything screened.
Anthrax LF prot = Bacillus anthracis LF protease inhibitors, primary screen, biochemical, multiplex microsphere, MLPCN library. Lethal factor (Bacillus anthracis), P15917. multiplex microsphere protease cleavage assay. inhibition, % at 10 µM. 360,000 tested, 0.12% active; note: plate controls were buffer without enzyme for full effect and enzyme alone for no effect
GDH-TPI counter = GDH-TPI coupling enzyme inhibitors, primary screen, artefact control for M. tuberculosis FBA inhibitor project, biochemical, absorbance, full deck | GDH-TPI coupled enzyme counterscreen, NADH absorbance | inhibition, % at 4.8 µM | 360,000 tested, 1.2% active; in the data active = inhibition above about 30%;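 note: 0% = DMSO wells and 100% = wells lacking the enzyme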
BoNT A protease = BoNT/A light chain protease inhibitors, primary screen, biochemical, flow cytometry, MLPCN library; 360,000 tested, 0.17% active; inhibition, % at 10 µM; Botulinum neurotoxin type A light chain protease (Clostridium botulinum A str. ATCC 3502); multiplex microsphere protease substrate cleavage; AID 588499, 2011; note: plate controls were buffer without enzyme for full effect and enzyme alone for no effect
Autofluor counter = flagged as autofluorescent in microsphere protease counterscreen; fluorescence intensity (test concentration not listed); compound autofluorescence counterscreen, microsphere flow cytometry; active compounds read high; 360,000 tested, 3.1% active; in the data active = fluorescence intensity above about 16000; inconclusive = no clear call, values can overlap the other calls
BoNT-F LC inh = BoNT/F light chain protease inhibitors, primary screen, biochemical, flow cytometry, MLPCN library; Botulinum neurotoxin type F light chain protease (Clostridium botulinum); Multiplex microsphere protease cleavage assay; inhibition, % at 10 µM; 360,000 tested, 0.22% active; AID 588497, 2011; in the data active = inhibition above about 35%, passing the limit was not always enough; inconclusive = no clear call, values can overlap the other calls; note: plate controls were buffer without enzyme for full effect and enzyme alone for no effect
Mtb FBA inh = Mtb FBA enzyme inhibitors, primary screen, biochemical, fluorescence, strain H37Rv; Fructose-bisphosphate aldolase (Mycobacterium tuberculosis (strain ATCC 25618 / H37Rv)), …; purified M. tuberculosis FBA, fluorescence read-out; inhibition, % at 1 µM; 360,000 tested, 2.3% active; in the data active = inhibition above about 27%;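 note: 0% = vehicle and 100% = reference inhibitor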
Target sequence (P9WQA3 whole entry, looked up): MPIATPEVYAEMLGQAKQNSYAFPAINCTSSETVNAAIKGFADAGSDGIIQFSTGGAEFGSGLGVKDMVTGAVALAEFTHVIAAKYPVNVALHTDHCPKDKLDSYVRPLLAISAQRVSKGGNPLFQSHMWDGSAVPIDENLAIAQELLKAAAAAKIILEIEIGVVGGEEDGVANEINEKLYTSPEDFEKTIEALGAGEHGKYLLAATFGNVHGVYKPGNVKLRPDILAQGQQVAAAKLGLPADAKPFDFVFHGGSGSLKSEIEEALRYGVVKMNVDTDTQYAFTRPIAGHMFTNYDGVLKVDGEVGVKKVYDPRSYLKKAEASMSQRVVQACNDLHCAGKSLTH
Numbers without * were called inactive; ? = inconclusive; . = no result given; + = active, no number. Cut-off read from the data, not from the text of the source, unless noted: active = inhibition above about 30%; inconclusive = no clear call, values can overlap the other calls; inactive = below that.

SMILES	Anthrax LF prot	GDH-TPI counter	BoNT A protease	Autofluor counter	BoNT-F LC inh	Mtb FBA inh
COc1ccc(CNC(=O)c2cc(-c3ccc(OC)c(OC)c3)on2)cc1	0	9	1	11435	0	5
CC(C)(C)C(=O)Oc1cc(N)n(S(=O)(=O)c2ccc(F)cc2)n1	0	8	0	3466	0	3
CCCCn1c(SCC(=O)N2CCCCC2C)nc2cc(S(N)(=O)=O)ccc21 (stereo not drawn)	2	2	0	2894	5	-2
O=C(O)CCC(=O)Nc1ccc(-c2nnc(-c3ccco3)o2)cc1	9	17	0	5545	-1	141*
CC1=NN(c2nc(C)cc(C)n2)C(=O)C1CCC(C)C (stereo not drawn)	-2	8	0	8206	-1	6
CCn1c(O)c(C=Nc2ccc(N3CCOCC3)cc2)c(=O)n(CC)c1=S	10	4	3	9832	2	1
COc1ccc(C(=O)NC(CC(C)C)C(=O)O)cc1OC (stereo not drawn)	-3	-2	?	20991*	-4	2
COc1ccccc1NC(=O)c1cc(S(=O)(=O)N2CCC3(CC2)OCCO3)ccc1F	0	-6	0	20818*	1	0
C(=N\n1cnnc1)/c1ccc2ncccc2c1	-4	8	?	20485*	8	0
CC(C)NC(=O)C1CCCN(S(=O)(=O)c2ccc(-n3cnnn3)cc2)C1 (stereo not drawn)	-3	4	-2	16890*	-5	-2
Cc1ccc(C(=O)OCC(=O)N2CCc3ccccc32)cc1	1	2	0	4298	-5	2
Cc1c(C(=O)N2CCc3ccccc32)oc2c1C(=O)CC(C)(C)C2	0	5	2	23325*	1	-1
O=C(NCC(c1cccs1)N1CCOCC1)c1cn(-c2ccccc2)nc1-c1ccc(Cl)cc1 (stereo not drawn)	2	-2	-2	6110	8	1
N#Cc1ccc(-c2nc3ccc(Cl)cn3c2Cc2cccc(Cl)c2)cc1	6	.	1	8994	0	16
CC(=O)Nc1ccc2c(c1)CCc1ccccc1-2	11	5	0	3274	-8	3
Cc1ccsc1C1Nc2ccccc2-c2nc3ccccc3n21 (stereo not drawn)	-1	12	-1	2150	-4	178*
COCc1ccc(C(=O)N(C)CC2CCCN(CCc3ccc(Cl)cc3)C2)o1 (stereo not drawn)	-3	2	2	5068	2	0
O=C(COc1ccccc1F)NCc1ccc(-n2cccc2)cc1	-8	6	-3	6265	-12	0
CC(C)Sc1nc(O)c(Cc2ccccc2)c(=O)[nH]1	-2	8	2	20324*	4	-1
COc1cccc2cc(/C(=N/O)c3ccc(Br)cc3)oc12	-1	0	0	3510	-2	-1
Cc1ccc2nc(C)/c(=N\O)c(C)nc2c1	-1	7	-2	16928*	-5	7
CCOC(=O)C1C(c2cccs2)NC(=O)NC1(O)C(F)(F)F (stereo not drawn)	-1	-6	0	9431	-2	0
Cc1ccc(S(=O)(=O)c2c(N)n(Cc3ccco3)c3nc4ccccc4nc23)cc1C	?	40*	?	?	13	91*
Cc1cccc(C2=NN(c3ccccc3)[C@@H](C(=O)N3CCOC3=O)[C@@H]2c2ccc(F)cc2)c1	-2	0	0	3616	-3	21
Cc1cc2c(ncn2Cc2ccccc2)c([N+](=O)[O-])c1C	-5	3	0	22108*	2	-1
SMILES	Anthrax LF prot	GDH-TPI counter	BoNT A protease	Autofluor counter	BoNT-F LC inh	Mtb FBA inh
COc1ccc(C2C(C(N)=O)=C(C)Nc3nc(-c4ccccc4)nn32)cc1OC (stereo not drawn)	-1	-6	0	6050	2	2
O=C(CN1CCC(NC(=O)c2ccccc2)CC1)NCc1ccccc1F	-3	0	2	15747	0	-1
Cc1ccccc1N(CC(=O)NC1CCCCC1)C(=O)c1csnn1	-2	-2	2	5493	7	0
CC12C=CC3(CN(Cc4ccccc4)C(=O)C3C1C(=O)NCc1ccco1)O2 (stereo not drawn)	-13	14	4	20657*	6	2
Cc1c(NC(=O)c2noc3c2CCc2ccccc2-3)c(=O)n(-c2ccccc2)n1C	2	5	-1	6530	-4	0
Cc1cc(=O)oc2cc(OCC(=O)NC3CCCCC3)c(Cl)cc12	6	8	1	4047	-2	10
Cc1ccc(-c2cc(C(=O)N/N=C/c3c(C)nn(C)c3C)c3ccccc3n2)cc1C	1	15	-2	4928	-9	4
CC(C)NC(=O)NC(=O)CSc1ncccn1	-4	-7	0	4177	-5	-3
CCN(CC)CCNC(=O)C(C)c1nn(CC)c(=O)c2ccccc12 (stereo not drawn)	0	0	1	22461*	1	6
CC1=CN2C(=NC(=O)CC2(C)C(=O)N(CC(=O)NC2CCCC2)c2cc(C)cc(C)c2)C=C1 (stereo not drawn)	0	3	-1	4091	4	144*
Cc1ccc(C2OCC3(CO2)COC(c2ccc(C)cc2)OC3)cc1 (stereo not drawn)	2	-10	0	2479	-6	-1
CC(OC(=O)[C@H](C)N=C1NS(=O)(=O)c2ccccc21)C(=O)Nc1ccc(F)c(F)c1F (stereo partly drawn)	2	-1	0	3538	10	-2
CCCCn1c(NS(=O)(=O)c2ccccc2)c(S(=O)(=O)c2ccc(C)cc2)c2nc3ccccc3nc21	0	15	4	2716	-10	4
O=C1C(=Cc2cccc(O)c2O)SC(=S)N1CCCN1CCOCC1	-1	20	0	3712	-13	-3
Cc1cc(C)nc(NS(=O)(=O)c2ccc(N/C=C\C(=O)c3ccc(Cl)cc3)cc2)n1	-4	31*	2	8834	3	3
O=C(c1ccc(Cl)nc1)N1CCC(Cc2ccccc2)CC1	-1	-5	0	4508	-5	-2
COc1ccc(-c2ccc(=O)[nH]n2)cc1	-3	-4	-1	20511*	-2	3
COc1ccc(CNC(=O)c2ccc3nccnc3c2)cc1	-1	8	-1	12458	-18	3
CC(c1ccon1)N(C)Cc1cn(Cc2ccccc2)nc1-c1ccc2c(c1)OCO2 (stereo not drawn)	-4	11	0	1976	-1	0
Cc1cc(C(=O)COC(=O)C2=NNC(=O)CC2)c(C)n1-c1cccc(C(F)(F)F)c1	-11	-7	6	17667*	5	-4
COc1ccc(-c2c(C)n([O-])c(C)c(-c3ccccc3)[n+]2=O)cc1OC	-3	6	2	21301*	4	10
COc1cccc(NC(=O)CCc2ccccc2)c1	3	8	0	3812	0	3
C=CCNC(=S)NNC(=O)c1cccn(Cc2cccc(Cl)c2)c1=O	-1	14	-2	24135*	-3	1
